# About 8,800 targets were measured; listed, in parts, are those with a hit and a random draw of the rest. About 0.5% of all pairs of compound and target were hits. Values without a mark were called inactive.
# How the values were obtained:
# Assay in all cases: log2 fold change, soluble protein after heating vs DMSO (PISA); higher = thermal stabilisation; K562 lysate, 10 uM; active = over 0.2 and 3.5 SD of the protein, either way, in both replicates (recomputed)
# erlotinib = compound: C#Cc1cccc(Nc2ncnc3cc(OCCOC)c(OCCOC)cc23)c1 [erlotinib]
# Outline: (§1)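 Soluble protein was defined as the supernatant remaining after 21,000xg for 90 min, following pooling of heated aliquots and adjustment to 0.5% NP-40 at 4°C. Before that, crude K562 extract at 1 mg/mL protein in PBS pH 7.4 with 1 mM MgCl2 was treated with 10 μM compound for 30 min and heated for 3 min across 48°C-58°C. Quantification used TMTpro 16plex LC-MS/MS with channel sums equalised, and values are log-two fold changes in thermal stability relative to solvent controls from duplicates.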
# [1] = compound: C/C(=N\NC(=O)C1=CC(=CC=C1)S(=O)(=O)N2CCOCC2)/C3=C(C=CC(=C3)Cl)O
# Outline: as §1
# [2] = compound: C1=CC(=CC=C1C2=NC3=C(N2)C=C(C=C3)C(=O)N)OC4=CC=C(C=C4)Cl
# Outline: as §1
# [3] = compound: C1=CC2=C(C=CC(=C2)/C=C\3/C(=O)NC(=NCC4=CC=CS4)S3)N=C1
# Outline: as §1
# [4] = compound: C1=CC2=NC=CN=C2C=C1/C=C/3\C(=O)NC(=O)S3
# Outline: as §1
# [5] = compound: C1=CC=C(C=C1)C2=NC(=C(N2)C3=CC=NC=C3)C4=CC(=C(C=C4)Cl)O
# Outline: as §1
# [6] = compound: C1=CC=C2C(=C1)C3=NNC4=CC=CC(=C43)C2=O
# Outline: as §1
# [7] = compound: C1CCN(C1)C(=O)NC2=CC=CC(=C2)NC3=NC=C(C(=N3)NCCC4=CN=CN4)Br
# Outline: as §1
# [8] = compound: C1CN(CCC1(CC2=CC=C(C=C2)Cl)N)C3=NC=NC4=C3C=CN4
# Outline: as §1
# IRAK-1-4 Inhibitor I = compound: C1COCCN1CCN2C3=CC=CC=C3N=C2NC(=O)C4=CC(=CC=C4)[N+](=O)[O-] [IRAK-1-4 Inhibitor I]
# Outline: as §1
# Chain of UniProt P19623 (P19623 whole entry, looked up): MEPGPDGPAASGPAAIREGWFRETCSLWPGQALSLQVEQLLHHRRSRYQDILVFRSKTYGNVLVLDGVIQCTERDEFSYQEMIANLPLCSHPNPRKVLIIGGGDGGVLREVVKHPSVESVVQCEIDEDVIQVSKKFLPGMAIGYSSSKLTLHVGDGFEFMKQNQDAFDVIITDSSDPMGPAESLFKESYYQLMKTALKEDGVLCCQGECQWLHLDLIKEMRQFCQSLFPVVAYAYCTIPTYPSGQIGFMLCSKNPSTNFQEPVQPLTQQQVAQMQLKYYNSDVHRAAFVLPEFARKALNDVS
# Chain of UniProt Q13573 (Q13573 whole entry, looked up): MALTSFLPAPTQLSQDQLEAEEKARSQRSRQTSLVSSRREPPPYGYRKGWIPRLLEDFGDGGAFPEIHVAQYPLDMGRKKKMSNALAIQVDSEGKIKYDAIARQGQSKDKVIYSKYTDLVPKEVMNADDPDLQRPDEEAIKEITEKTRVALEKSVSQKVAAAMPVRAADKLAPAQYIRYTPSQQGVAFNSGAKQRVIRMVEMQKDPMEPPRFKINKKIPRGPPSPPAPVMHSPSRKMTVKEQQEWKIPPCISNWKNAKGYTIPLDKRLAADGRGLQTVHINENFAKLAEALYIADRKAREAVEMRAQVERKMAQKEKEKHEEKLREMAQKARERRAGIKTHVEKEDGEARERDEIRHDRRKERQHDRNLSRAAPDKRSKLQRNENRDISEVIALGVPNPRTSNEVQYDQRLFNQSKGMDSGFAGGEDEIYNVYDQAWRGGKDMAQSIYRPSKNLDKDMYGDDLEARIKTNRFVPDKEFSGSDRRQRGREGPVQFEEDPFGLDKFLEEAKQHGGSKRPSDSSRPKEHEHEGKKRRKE
# Chain of UniProt O95793 (O95793 whole entry, looked up): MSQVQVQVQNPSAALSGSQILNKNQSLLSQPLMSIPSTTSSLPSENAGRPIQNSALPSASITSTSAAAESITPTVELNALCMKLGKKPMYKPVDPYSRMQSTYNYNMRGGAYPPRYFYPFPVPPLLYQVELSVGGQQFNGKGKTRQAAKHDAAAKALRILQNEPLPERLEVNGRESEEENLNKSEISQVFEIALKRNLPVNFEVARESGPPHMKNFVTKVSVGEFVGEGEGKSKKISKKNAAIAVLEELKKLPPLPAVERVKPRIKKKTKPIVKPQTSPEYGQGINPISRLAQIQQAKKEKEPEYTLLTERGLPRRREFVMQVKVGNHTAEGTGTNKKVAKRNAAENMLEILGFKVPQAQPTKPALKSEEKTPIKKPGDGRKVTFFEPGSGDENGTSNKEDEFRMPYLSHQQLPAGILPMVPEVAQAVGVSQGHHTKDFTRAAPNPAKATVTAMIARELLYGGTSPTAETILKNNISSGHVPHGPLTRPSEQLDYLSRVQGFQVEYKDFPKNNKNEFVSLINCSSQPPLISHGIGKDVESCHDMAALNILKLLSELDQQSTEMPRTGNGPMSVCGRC
# Chain of UniProt Q8WUM9 (Q8WUM9 whole entry, looked up): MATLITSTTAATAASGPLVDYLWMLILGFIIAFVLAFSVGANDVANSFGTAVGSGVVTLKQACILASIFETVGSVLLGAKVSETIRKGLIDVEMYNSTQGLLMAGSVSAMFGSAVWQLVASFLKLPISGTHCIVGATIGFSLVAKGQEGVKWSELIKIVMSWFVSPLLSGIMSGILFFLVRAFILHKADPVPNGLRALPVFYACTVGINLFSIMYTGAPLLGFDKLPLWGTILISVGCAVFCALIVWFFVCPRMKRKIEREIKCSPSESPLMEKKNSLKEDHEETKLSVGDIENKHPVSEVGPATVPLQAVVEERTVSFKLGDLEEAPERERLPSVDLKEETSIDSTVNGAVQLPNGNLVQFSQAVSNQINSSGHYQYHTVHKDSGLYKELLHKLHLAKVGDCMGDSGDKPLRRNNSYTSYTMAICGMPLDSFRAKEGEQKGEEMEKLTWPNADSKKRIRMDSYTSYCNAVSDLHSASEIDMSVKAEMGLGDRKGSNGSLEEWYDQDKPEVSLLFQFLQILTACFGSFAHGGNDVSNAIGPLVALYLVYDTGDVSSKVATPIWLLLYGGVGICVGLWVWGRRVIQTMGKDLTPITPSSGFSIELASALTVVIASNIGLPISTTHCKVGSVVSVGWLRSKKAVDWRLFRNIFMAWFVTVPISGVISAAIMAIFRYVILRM
# Chain of UniProt P35270 (P35270 whole entry, looked up): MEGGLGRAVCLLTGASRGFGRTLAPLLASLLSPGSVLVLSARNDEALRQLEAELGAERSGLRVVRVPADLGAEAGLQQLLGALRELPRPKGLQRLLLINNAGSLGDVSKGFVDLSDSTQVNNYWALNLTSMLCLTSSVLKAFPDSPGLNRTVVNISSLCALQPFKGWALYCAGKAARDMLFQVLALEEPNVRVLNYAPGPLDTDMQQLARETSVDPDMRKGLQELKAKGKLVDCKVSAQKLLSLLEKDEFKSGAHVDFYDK
# Chain of UniProt Q9BXS9 (Q9BXS9 whole entry, looked up): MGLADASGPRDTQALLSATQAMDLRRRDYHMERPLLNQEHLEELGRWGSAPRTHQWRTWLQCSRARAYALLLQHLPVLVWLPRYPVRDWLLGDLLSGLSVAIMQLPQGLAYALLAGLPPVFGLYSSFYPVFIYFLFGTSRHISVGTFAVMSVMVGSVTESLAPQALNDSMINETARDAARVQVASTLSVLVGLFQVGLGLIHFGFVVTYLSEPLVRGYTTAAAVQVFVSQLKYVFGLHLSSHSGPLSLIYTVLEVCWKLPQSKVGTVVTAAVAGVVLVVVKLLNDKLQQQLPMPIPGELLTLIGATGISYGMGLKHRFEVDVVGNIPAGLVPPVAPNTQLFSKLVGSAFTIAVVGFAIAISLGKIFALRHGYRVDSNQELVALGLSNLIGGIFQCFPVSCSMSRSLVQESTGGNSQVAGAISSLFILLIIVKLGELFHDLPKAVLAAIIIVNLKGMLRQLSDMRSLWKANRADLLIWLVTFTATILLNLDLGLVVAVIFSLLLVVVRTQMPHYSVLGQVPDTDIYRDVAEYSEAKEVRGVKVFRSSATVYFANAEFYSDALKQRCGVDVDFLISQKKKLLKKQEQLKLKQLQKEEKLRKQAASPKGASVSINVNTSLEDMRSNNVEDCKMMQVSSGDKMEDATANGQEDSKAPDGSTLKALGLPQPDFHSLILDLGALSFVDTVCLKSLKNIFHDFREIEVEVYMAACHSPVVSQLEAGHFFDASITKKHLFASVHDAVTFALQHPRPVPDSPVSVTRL
# Chain of UniProt P35610 (P35610 whole entry, looked up): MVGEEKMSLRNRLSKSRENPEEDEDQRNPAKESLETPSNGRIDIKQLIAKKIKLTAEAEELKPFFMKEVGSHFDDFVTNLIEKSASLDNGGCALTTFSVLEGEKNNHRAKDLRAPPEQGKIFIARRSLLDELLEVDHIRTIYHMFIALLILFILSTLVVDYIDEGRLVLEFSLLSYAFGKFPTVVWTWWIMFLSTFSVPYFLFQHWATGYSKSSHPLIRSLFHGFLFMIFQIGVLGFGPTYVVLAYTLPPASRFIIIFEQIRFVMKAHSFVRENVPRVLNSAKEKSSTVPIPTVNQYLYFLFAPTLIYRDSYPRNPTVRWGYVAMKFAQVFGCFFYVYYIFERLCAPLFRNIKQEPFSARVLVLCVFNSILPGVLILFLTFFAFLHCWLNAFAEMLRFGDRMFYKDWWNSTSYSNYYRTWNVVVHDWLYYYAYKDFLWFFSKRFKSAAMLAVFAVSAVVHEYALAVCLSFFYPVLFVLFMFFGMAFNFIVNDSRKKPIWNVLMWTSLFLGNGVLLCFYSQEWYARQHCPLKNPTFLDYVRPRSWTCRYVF
# Chain of UniProt Q7KZF4 (Q7KZF4 whole entry, looked up): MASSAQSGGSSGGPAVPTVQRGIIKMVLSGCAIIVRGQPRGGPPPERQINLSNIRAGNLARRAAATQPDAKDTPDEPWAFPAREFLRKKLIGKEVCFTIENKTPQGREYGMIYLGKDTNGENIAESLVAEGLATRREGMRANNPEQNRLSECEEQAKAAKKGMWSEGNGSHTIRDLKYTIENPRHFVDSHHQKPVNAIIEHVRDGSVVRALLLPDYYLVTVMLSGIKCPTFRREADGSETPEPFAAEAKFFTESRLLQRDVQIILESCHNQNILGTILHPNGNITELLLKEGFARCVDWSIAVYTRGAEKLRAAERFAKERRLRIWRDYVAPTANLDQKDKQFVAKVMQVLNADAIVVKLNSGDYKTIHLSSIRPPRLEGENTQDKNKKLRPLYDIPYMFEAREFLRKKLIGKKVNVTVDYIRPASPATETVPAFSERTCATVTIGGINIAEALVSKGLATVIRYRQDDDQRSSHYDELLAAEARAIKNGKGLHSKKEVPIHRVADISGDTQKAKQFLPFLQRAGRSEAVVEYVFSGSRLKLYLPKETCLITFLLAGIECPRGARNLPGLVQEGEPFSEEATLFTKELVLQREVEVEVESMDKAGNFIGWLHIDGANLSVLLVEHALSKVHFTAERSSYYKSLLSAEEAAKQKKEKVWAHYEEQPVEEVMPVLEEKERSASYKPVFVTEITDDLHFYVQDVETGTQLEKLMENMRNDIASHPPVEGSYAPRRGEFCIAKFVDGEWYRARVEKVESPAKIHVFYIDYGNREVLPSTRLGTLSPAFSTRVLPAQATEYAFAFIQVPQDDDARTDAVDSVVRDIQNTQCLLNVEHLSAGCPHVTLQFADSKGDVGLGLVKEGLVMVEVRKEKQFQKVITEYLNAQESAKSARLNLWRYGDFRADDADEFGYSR
# Chain of UniProt Q13242 (Q13242 whole entry, looked up): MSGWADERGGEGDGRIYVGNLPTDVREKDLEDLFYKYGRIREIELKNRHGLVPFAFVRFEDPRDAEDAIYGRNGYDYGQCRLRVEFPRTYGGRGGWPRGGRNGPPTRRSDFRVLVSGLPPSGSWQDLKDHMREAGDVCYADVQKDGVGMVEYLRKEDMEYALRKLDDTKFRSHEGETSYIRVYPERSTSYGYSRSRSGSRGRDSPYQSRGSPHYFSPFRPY
# Chain of UniProt Q8NHG7 (Q8NHG7 whole entry, looked up): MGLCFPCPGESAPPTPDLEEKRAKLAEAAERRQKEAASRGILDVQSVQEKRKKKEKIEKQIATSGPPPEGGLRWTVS
Target,log2 fold change (erlotinib),log2 fold change [1],log2 fold change [2],log2 fold change [3],log2 fold change [4],log2 fold change [5],log2 fold change [6],log2 fold change [7],log2 fold change [8],log2 fold change (IRAK-1-4 Inhibitor I)
SORBS3 (UniProt O60504),-0.01,0.028,0.021,0.018,-0.054,-0.092,0.057,0.09,0.129,0.088
TARDBP (UniProt Q13148),-0.017,-0.092,0.018,0.004,0.09,-0.133,-0.036,-0.065,0.032,0.048
SRSF9 (UniProt Q13242),0.027,0.263 (active),0.007,0.077,0.052,-0.01,0.097,0.072,0.007,0.012
SPATS2 (UniProt Q86XZ4),-0.012,-0.127,-0.042,0.028,-0.007,0.017,-0.081,0.063,0.043,-0.066
SH3GL3 isoform 3 (UniProt Q99963),-0.023,-0.014,-0.002,-0.054,-0.053,-0.108,-0.133,0.054,-0.06,-0.124
SLC25A25 isoform 3 (UniProt Q6KCM7),-0.029,0.054,-0.038,0.039,-0.003,-0.027,0.01,0.011,-0.026,-0.041
SNRNP40 (UniProt Q96DI7),0.025,0.046,-0.03,-0.031,-0.031,0.009,0.011,0.02,-0.004,0.01
SH3GL1 (UniProt Q99961),-0.009,0.016,-0.022,-0.004,-0.008,0.001,-0.003,-0.027,0.006,-0.017
SLC20A1 (UniProt Q8WUM9),0.032,0.059,0.089,-0.097,0.005,0.02,0.085,0.069,0.214,0.05
SOAT1 (UniProt P35610),0.06,-0.007,-0.042,0,-0.048,0.056,-0.058,-0.056,-0.019,0
SPR (UniProt P35270),-0.027,0.014,-0.021,0.056,0.049,1.04 (active),0.013,0.008,-0.041,0.049
SND1 (UniProt Q7KZF4),0.022,0.042,-0.009,0.007,0.031,0.017,-0.042,0.005,-0.005,-0.012
TANGO6 (UniProt Q9C0B7),0.045,-0.04,0.012,-0.011,0.009,-0.049,-0.048,0.007,0.023,0.048
SLC7A5 (UniProt Q01650),0.001,-0.009,-0.029,-0.015,0.02,0.007,-0.008,0.019,-0.006,0.021
TAF9 (UniProt Q16594),0.022,0.009,0.081,0.056,0.002,0.013,-0.052,-0.08,0.084,0.032
SRSF2 (UniProt Q01130),0.005,0.041,0.026,-0.038,-0.018,-0.017,-0.031,0.023,-0.037,0.04
SPG11 (UniProt Q96JI7),0.05,0.033,0.005,-0.012,0.333,0.076,0.025,-0.016,0.019,0.023
SLC26A6 (UniProt Q9BXS9),-0.04,-0.117,0.024,-0.018,-0.044,0.032,-0.114,-0.13,0.087,-0.062
TARBP1 (UniProt Q13395),0.134,0.047,-0.02,0.051,-0.059,0.044,-0.048,0.007,0.034,0.084
STAT2 (UniProt P52630),-0.009,0.033,-0.102,-0.01,0.034,0.003,-0.032,0.002,0.018,-0.018
SVIP (UniProt Q8NHG7),0.037,0.013,-0.004,-0.007,0.001,0.041,-0.012,0.107,0.057,0.001
STAU1 (UniProt O95793),0.02,-0.001,-0.032,0.002,-0.016,-0.08,-0.007,-0.018,-0.003,0.055
SPIRE1 (UniProt Q08AE8),-0.062,0.054,-0.032,0.068,-0.067,0.027,0.022,0.013,-0.024,-0.032
SUZ12 (UniProt Q15022),0.024,-0.077,-0.018,0.007,0.004,0.034,-0.079,-0.038,-0.021,0.02
SH3BP5L (UniProt Q7L8J4),0.001,-0.156,0.004,-0.058,-0.032,0.003,0.065,-0.019,0,0
SRM (UniProt P19623),-0.006,0.039,0.017,-0.001,0.014,0.004,-0.003,0.017,0.027,0.007
SLC25A44 (UniProt Q96H78),0.117,-0.275,0.055,-0.018,0.025,-0.064,0.145,-0.039,0.037,-0.053
SNW1 (UniProt Q13573),-0.038,-0.017,0.026,-0.018,-0.033,-0.006,-0.004,0.022,-0.021,0
SLC30A9 (UniProt Q6PML9),-0.023,0.039,-0.17,-0.079,0.017,-0.012,-0.023,-0.056,0.1,-0.005
SLC19A1 (UniProt P41440),-0.032,-0.024,0.049,-0.04,-0.025,-0.001,-0.017,-0.023,0.023,0.033

# From the supplement of paper PMC10849652
